Measured values taken from the supplement of paper PMC9254222.
The full ranking holds about 1,100 compounds; the median of “Renilla luciferase signal (cell health) relative to plate median” is about 0.97, and the highest 2% start at about 1.6. Shown is part of a subset that was picked to be rich in the highest values.

Test system: HEK293T (UBE3A T485A transfected, BAR Wnt reporter)
Assay: Renilla luciferase signal (cell health) relative to plate median (fold (linear ratio)); higher = higher Renilla signal
Conditions: 24 h
Outline: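 HEK293T cells were seeded at 4500 cells/well in white 384-well plates and grown in DMEM with 10% FBS at 37°C and 5% CO2. The cells were transfected using Fugene 6 with a BAR firefly luciferase Wnt reporter, TK-Renilla and an expression plasmid, and four hours later robots added the chemicals at 0.01–100 uM for 24 h before a Dual-Glo luciferase readout. Wnt activity was taken as the firefly/Renilla ratio and cell health as raw Renilla, each median-centred per plate. Values are averages of four biological replicates.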

Row | SMILES | Renilla luciferase signal (concentration: 0.1 uM) | Renilla luciferase signal (concentration: 1 uM) | Renilla luciferase signal (concentration: 10 uM) | Renilla luciferase signal (concentration: 100 uM) | Renilla luciferase signal (concentration: 0.01 uM)
1 | CCCSP(=O)(OCC)Oc1ccc(Br)cc1Cl (configuration not stated) [Profenofos] | 0.888 | 0.969 | 1 | 0.894 | 0.9
2 | CCC(=O)O[C@H]1CC[C@H]2[C@@H]3CCC4=CC(=O)CC[C@]4(C)[C@H]3CC[C@]12C [Testosterone propionate] | 0.869 | 0.772 | 0.878 | 1.11 | –
3 | O=C(N[C@H](c1ccccc1)[C@@H]1CN2CCC1CC2)c1c(Cl)ccc(C(F)(F)F)c1Cl | 0.771 | 0.687 | 0.344 | 0.143 | –
4 | CCOP(=O)(SC(C)CC)N1CCSC1=O (configuration not stated) [Fosthiazate] | 1.07 | 1.19 | 1.21 | 1.7 | 1.08
5 | CC(C)(C)c1ccc(CSc2cnn(C(C)(C)C)c(=O)c2Cl)cc1 [Pyridaben] | 0.947 | 0.477 | 0.233 | 0.172 | 1.05
6 | CCCCC(CC)COC(=O)CCCCC(=O)OCC(CC)CCCC (configuration not stated) [Di(2-ethylhexyl) adipate] | 1.15 | 1.09 | 1.28 | 1.76 | –
7 | CC(c1ccc(O)cc1)(c1ccc(O)cc1)c1ccc(O)cc1 [4,4',4"-Ethane-1,1,1-triyltriphenol] | 0.468 | 0.58 | 0.509 | 0.0116 | –
8 | O=C(O)COc1nc(Cl)c(Cl)cc1Cl [Triclopyr] | 0.979 | 0.95 | 1.02 | 1.84 | 0.99
9 | C[C@]12CCC(=O)C[C@@H]1CC[C@@H]1[C@@H]2CC[C@]2(C)[C@@H](O)CC[C@@H]12 [5alpha-Dihydrotestosterone] | 0.867 | 0.848 | 1 | 2.06 | –
10 | CNc1cnn(-c2cccc(C(F)(F)F)c2)c(=O)c1Cl [Norflurazon] | 0.78 | 0.77 | 0.879 | 1.28 | 1.06
11 | CCCCOCN(C(=O)CCl)c1c(CC)cccc1CC [Butachlor] | 0.813 | 0.902 | 0.865 | 0.895 | 0.877
12 | CO/C=C(/C(=O)OC)c1ccccc1COc1cccc(C(F)(F)F)n1 [Picoxystrobin] | 0.76 | 0.879 | 0.82 | 0.465 | –
13 | COc1cccc(C(=O)NN(C(=O)c2cc(C)cc(C)c2)C(C)(C)C)c1C [Methoxyfenozide] | 1.1 | 1.05 | 1.04 | 0.685 | 1.37
14 | CCc1cnc(C2=NC(C)(C(C)C)C(=O)N2)c(C(=O)O)c1 (configuration not stated) [Imazethapyr] | 0.962 | 0.96 | 0.991 | 1.58 | 1.11
15 | COC(=O)N(OC)c1ccccc1COc1ccn(-c2ccc(Cl)cc2)n1 [Pyraclostrobin] | 0.995 | 0.707 | 0.149 | 0.113 | 1.35
16 | CCC1(c2ccccc2)C(=O)N=C([O-])NC1=O.[Na+] (configuration not stated) [Phenobarbital sodium] | 0.831 | 0.817 | 0.777 | 0.914 | –
17 | CCOC(=O)C(C)OC(=O)c1cc(Oc2ccc(C(F)(F)F)cc2Cl)ccc1[N+](=O)[O-] (configuration not stated) [Lactofen] | 0.611 | 0.876 | 0.801 | 0.32 | 0.928
18 | CCCOC/C(=N\c1ccc(Cl)cc1C(F)(F)F)n1ccnc1 [Triflumizole] | 0.937 | 0.992 | 0.929 | 1.45 | 0.984
19 | [Cl-].[Cl-].[Hg+2] [Mercuric chloride] | 0.533 | 0.402 | 0.153 | 0.0217 | –

Row | SMILES | Renilla luciferase signal (concentration: 0.1 uM) | Renilla luciferase signal (concentration: 1 uM) | Renilla luciferase signal (concentration: 10 uM) | Renilla luciferase signal (concentration: 100 uM) | Renilla luciferase signal (concentration: 0.01 uM)
20 | CC1=C(C(=O)Nc2ccccc2)SCCO1 [Carboxin] | 1.11 | 1.07 | 0.949 | 2.12 | 0.996
21 | Cc1ccccc1N [2-Methylaniline] | 1.15 | 1.29 | 1.25 | 1.25 | –
22 | Cc1ccccc1[N+](=O)[O-] [2-Nitrotoluene] | 1.24 | 1.08 | 1.14 | 1.33 | –
23 | O=C(NC(=O)c1cc(F)c(F)cc1Cl)Nc1cc(F)ccc1N1CCC(C(=O)O)CC1 | 0.8 | 0.813 | 0.797 | 0.641 | –
24 | Cc1ccc(N)cc1N [2,4-Diaminotoluene] | 1.12 | 1.22 | 1.09 | 1.45 | –
25 | CCN(CC)N=O [N-Nitrosodiethylamine] | 1.02 | 0.957 | 1.07 | 1.08 | –
26 | CC(C)(C)C(=O)C(Oc1ccc(Cl)cc1)n1cncn1 (configuration not stated) [Triadimefon] | 0.867 | 0.961 | 1.05 | 0.777 | 1.42
27 | FC(F)C(F)(F)OCC(Cn1cncn1)c1ccc(Cl)cc1Cl (configuration not stated) [Tetraconazole] | 1.09 | 0.957 | 0.997 | 0.0289 | 1.01
28 | CC(C)=CC1C(C(=O)OCc2coc(Cc3ccccc3)c2)C1(C)C (configuration not stated) [Resmethrin] | 1.04 | 0.974 | 1.01 | 0.166 | 1.12
29 | CC(C)(C)c1cc(C(C)(C)C)c(O)c(C(C)(C)C)c1 [2,4,6-Tris(tert-butyl)phenol] | 0.951 | 1.04 | 1.18 | 1.73 | –
30 | CCN(CC)c1nc(C)cc(OP(=S)(OC)OC)n1 [Pirimiphos-methyl] | 1.2 | 1 | 0.992 | 1.53 | 1.11
31 | C=CC1(C)OC(=O)N(c2cc(Cl)cc(Cl)c2)C1=O (configuration not stated) [Vinclozolin] | 0.904 | 1.09 | 1.28 | 2.37 | 1.03
32 | CC(C)(O)C(=O)Nc1ccc([N+](=O)[O-])c(C(F)(F)F)c1 [Hydroxyflutamide] | 0.949 | 0.928 | 0.775 | 0.129 | –
33 | COc1cc(Cl)c(OC)cc1Cl [Chloroneb] | 0.991 | 1.07 | 1.06 | 1.91 | 0.913
34 | Clc1ccc(C(Cl)(Cl)Cl)cc1 [4-Chlorobenzotrichloride] | 0.548 | 0.799 | 0.652 | 0.663 | –
35 | Cc1c(F)c(F)c(COC(=O)C2C(/C=C(\Cl)C(F)(F)F)C2(C)C)c(F)c1F (configuration not stated) [Tefluthrin] | 0.885 | 1.03 | 0.886 | 1.47 | 0.953
36 | CCCCOC(=O)[C@@H](C)Oc1ccc(Oc2ccc(C#N)cc2F)cc1 [Cyhalofop-butyl] | 1.04 | 0.889 | 1.03 | 0.226 | 1.03
37 | CC12CC1(C)C(=O)N(c1cc(Cl)cc(Cl)c1)C2=O (configuration not stated) [Procymidone] | 0.813 | 1.07 | 1.07 | 1.27 | –
38 | O=C1CCCO1 [4-Butyrolactone] | 0.916 | 0.91 | 0.928 | 1.07 | –
